Here are results for 40 molecules from PubChem BioAssay (Tox21).

The structures appear in SMILES notation. Where “and” joins values, the source holds several entries; their conditions need not be identical. Equal values may be shown once. Results filed as inconclusive are left out. Some structures have more than one record in an assay (separate samples or runs), and their calls can disagree. Calls of active or inactive are those of the source. Calls follow the shape of the dose curve; as a rule, active = well fitted inhibition curve with a large enough effect in the repeat runs; inconclusive = weak or mixed curves; inactive = no such curve, though single readings can be large or run the other way.
% is scaled to controls: 0 for no effect and ±100 for the full control effect; potency is read from the fitted curve at half-maximal effect.

Cytochrome P450 2C19 (Homo sapiens), sequence (P33261 whole entry, looked up): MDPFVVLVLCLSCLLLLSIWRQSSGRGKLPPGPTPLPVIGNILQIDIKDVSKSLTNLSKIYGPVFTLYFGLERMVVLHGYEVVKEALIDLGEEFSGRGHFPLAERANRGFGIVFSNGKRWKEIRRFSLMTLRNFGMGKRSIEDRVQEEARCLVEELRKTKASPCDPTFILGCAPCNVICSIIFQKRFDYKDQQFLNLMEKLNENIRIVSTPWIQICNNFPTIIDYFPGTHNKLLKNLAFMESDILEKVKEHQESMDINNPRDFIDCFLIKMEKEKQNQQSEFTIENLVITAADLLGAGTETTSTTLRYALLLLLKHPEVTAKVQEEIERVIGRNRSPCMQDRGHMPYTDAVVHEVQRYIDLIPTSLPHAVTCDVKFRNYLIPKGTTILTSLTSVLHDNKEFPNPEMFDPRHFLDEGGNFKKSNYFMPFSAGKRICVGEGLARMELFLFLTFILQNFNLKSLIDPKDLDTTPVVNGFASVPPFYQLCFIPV

This assay addresses Cytochrome P450 2C19 (Homo sapiens) (UniProt P33261). Briefly: Cytochrome P450 Family 2 Subfamily C Member 19 (CYP2C19) small molecule antagonists: luciferase reporter qHTS assay (AID 1671197). Also: nearly all actives have a fitted effect of over 65% in size. The following applies: P450-Glo CYP2C19 enzyme, luciferin luminescence, 1 h; series mostly up to 115 µM; activity change, negative = inhibition: at the top concentration. The source says:
National Center for Advancing Translational Sciences [NCATS]
U.S. Environmental Protection Agency [EPA]
National Institutes of Environmental Health Sciences [NIEHS]
National Toxicology Program [NTP]
U.S. Food and Drug Administration [FDA]
Cytochrome P450 (CYP) enzymes are membrane-bound hemeproteins that play a key role in metabolism of drugs and xenobiotics. Evaluation of the effect of chemicals on CYP isozymes is useful to minimize the adverse drug reactions and toxicities in drug development process. Tox21 chemicals were tested for their effect on CYP enzyme activities by using P450-Glo (TM) screening systems (Promega Corporation, Madison, WI). These systems provide a luminescent method containing proluciferin substrates and are converted to luciferin products by CYP isozymes. The luciferin products formed are detected with a luciferin detection reagent, and the amount of light produced is proportional to CYP activity. P450-Glo (TM) CYP2C19 screening system (Catalog. No. V9880) was used to detect the compounds that interfere in CYP2C19 activity. The positive control compound used for CYP2C19 assay is ketoconazole (Sigma-Aldrich, St. Louis, MO).
Tox21 Assay Protocol Summary:
Two ul of enzyme-substrate mix was dispensed into medium binding white/solid 1536-well plates (Greiner Bio-One North America Inc., Monroe, NC) using a BioRaptr Flying Reagent Dispenser (FRD, Beckman Coulter, Brea, CA). Compounds dissolved in DMSO and positive control (ketoconazole) were transferred to the assay plates at 23 nl using a Pintool station (Wako, San Diego, CA). The assay plates were incubated at room temperature for 10 min. Then 2 ul of NADPH regeneration solution was added to each well of the assay plates using an FRD and incubated at 37C for 1 h. The reaction was stopped by adding 4 ul of detection reagent using an FRD and after 20 min incubation at room temperature the luminescence signal was measured using a ViewLux plate reader (Perkin Elmer, Shelton, CT). Data were expressed as relative luminescence units.
`CC(C)c1ccc(S(=O)(=O)O)cc1`: the Potency entry is “inactive”.

Regarding `CC(O)COCC(C)O` (stereo not given), the Potency entry is “inactive”. On the same count and under the same terms, in the case of `C=C(C)C(=O)OCCOCCOCCOC(=O)C(=C)C` it was 22.5 µM (active) and 31.7 µM (active); in that of `C=CCNC(N)=S`, 69.4 µM (active) and inactive; in that of `c1ccc(OCCOc2ccccc2)cc1`, 5.02 µM (active) and 5.03 µM (active). On the same count and under the same terms, in the case of `Cc1occc(=O)c1O` it was 71 µM (active) and inactive. Same read-out and setting: under `c1ccc2scnc2c1` stands “inactive”. Consider `COc1ccc(Cl)cc1C(=O)NCCc1ccc(S(=O)(=O)NC(=O)NC2CCCCC2)cc1`, for which the “activity change, negative = inhibition” value is 1.1% [at 52.9 µM] (inactive). In the case of `Cc1ccc(S(N)(=O)=O)cc1`, the Potency is 19.9 µM (active) and inactive.

Regarding `CCCCCCCCCCCCS`, the Potency entry was “inactive”. On the same count and under the same terms, under `CC(=O)Nc1cccc(O)c1` stands “inactive”.

`CCC(O)OCCCOC` (stereo not given): the Potency is 41 µM (active) and inactive.

For `Cc1cccc(O)c1`, the Potency result is “inactive”. For the molecule `CN(C)CCC(c1ccccc1)c1ccccn1` (stereo not given), the “activity change, negative = inhibition” value was 1.48% [at 52.9 µM] (inactive).

For `O=S1(=O)CC=CC1`, the Potency result was “inactive”. Still for that read-out and setting: under `COS(C)(=O)=O` stands “inactive”. On to `OCC(CO)(CBr)CBr`, for which the “activity change, negative = inhibition” value is 3.99% (inactive). For `CCCCCCCCCCCCCCCO`, the Potency is 35.9 µM (active) and 39.9 µM (active). Take `CC(=O)OCC(=O)[C@@]12N=C(C)O[C@@H]1C[C@H]1[C@@H]3CCC4=CC(=O)C=C[C@]4(C)[C@H]3[C@@H](O)C[C@@]12C`: the Potency result was “inactive”. `CCCCCCCCCC`: the Potency entry was “inactive and 71 µM (active)”. As to `O=C(O)c1ccc(C(=O)O)cc1`, the Potency entry is “inactive”.

On to `CCCCCC/C(C=O)=C\c1ccccc1`, for which the Potency was 40.4 µM (active) and 20 µM (active). Regarding `CN(C)CCOCCN(C)C`, the “activity change, negative = inhibition” value was 23.7% (inactive). For the molecule `CCN(CC)c1ccc(C(=O)c2ccccc2C(=O)O)c(O)c1`, the Potency is 71.3 µM (active) and inactive. Still for that read-out and setting: under `CCCCOC(=O)COc1ccc(Cl)cc1Cl` stands 36 µM (active) and 39.9 µM (active); under `O=C(O)c1ccccc1C(c1ccc(O)cc1)c1ccc(O)cc1`, “inactive”. As for `CCC(O)OC(O)CC` (stereo not given), the Potency result was “inactive”. Still for that read-out and setting: in the case of `O=C1CCC(N2C(=O)c3ccccc3C2=O)C(=O)N1` (stereo not given) it was “inactive”; in that of `CCCCC(CC)COC(=O)CCCCC(=O)OCC(CC)CCCC` (stereo not given), 70.6 µM (active); in that of `Nc1ccccc1[N+](=O)[O-]`, “inactive”. Consider `CC(C)CC(=O)CC(C)C`, for which the “activity change, negative = inhibition” value was -6.07% (inactive). As for `Cc1ccc2oc(=O)ccc2c1`, the Potency entry was “inactive and 35.6 µM (active)”. Same read-out and setting: under `O=P(OC(CCl)CCl)(OC(CCl)CCl)OC(CCl)CCl` stands 7.06 µM (active) and 35.6 µM (active).

On to `O=[N+]([O-])c1ccc(/C=C/c2ccc([N+](=O)[O-])cc2S(=O)(=O)O)c(S(=O)(=O)O)c1`, for which the Potency entry was “inactive”. On the same count and under the same terms, under `OC[C@H]1O[C@@](CO)(O[C@H]2O[C@H](CO)[C@@H](O)[C@H](O)[C@H]2O)[C@@H](O)[C@@H]1O` stands “inactive”; under `Cc1cc(C)c(C)cc1C`, “inactive”. The same measure, in the same setting: under `CCCC(C)=O` stands “inactive”. Still for that read-out and setting: under `ON=C1CCCCC1` stands 32 µM (active) and inactive.

For `O=C(O)c1cc(C(=O)O)cc(S(=O)(=O)O)c1`, the “activity change, negative = inhibition” value was 14.4% (inactive). With `O=C(O)c1cc(=O)c2c(OCC(O)COc3cccc4oc(C(=O)O)cc(=O)c34)cccc2o1`, the Potency result was “inactive”.
